Shown are actives, neighbours in structure and some others; about 2.3% of the full set was active somewhere.
PK Bst: Pyruvate Kinase. Potency, µM. AID 361, 2006. purified pyruvate kinase, luminescence ATP production; ribose 5-phosphate activator present at AC10. actives 1.2% (n = 51,000); in the data active means potency below about 11 µM; inconclusive means mostly about 12 µM to 25 µM;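 the screen sought inhibitors and activators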;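 further: scaled between full activation by ribose 5 phosphate and full inhibition by luteolin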
GBA mod: Glucocerebrosidase | Lysosomal acid glucosylceramidase (Homo sapiens), P04062 | purified enzyme, resorufin glucoside fluorescence (screen aimed at inhibitors), 20 min | Potency, µM | actives 1.1% (n = 48,000); in the data active means potency below about 15 µM; inconclusive means mostly about 16 µM to 33 µM;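 further: the screen sought inhibitors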
Target sequence (P04062 whole entry, looked up): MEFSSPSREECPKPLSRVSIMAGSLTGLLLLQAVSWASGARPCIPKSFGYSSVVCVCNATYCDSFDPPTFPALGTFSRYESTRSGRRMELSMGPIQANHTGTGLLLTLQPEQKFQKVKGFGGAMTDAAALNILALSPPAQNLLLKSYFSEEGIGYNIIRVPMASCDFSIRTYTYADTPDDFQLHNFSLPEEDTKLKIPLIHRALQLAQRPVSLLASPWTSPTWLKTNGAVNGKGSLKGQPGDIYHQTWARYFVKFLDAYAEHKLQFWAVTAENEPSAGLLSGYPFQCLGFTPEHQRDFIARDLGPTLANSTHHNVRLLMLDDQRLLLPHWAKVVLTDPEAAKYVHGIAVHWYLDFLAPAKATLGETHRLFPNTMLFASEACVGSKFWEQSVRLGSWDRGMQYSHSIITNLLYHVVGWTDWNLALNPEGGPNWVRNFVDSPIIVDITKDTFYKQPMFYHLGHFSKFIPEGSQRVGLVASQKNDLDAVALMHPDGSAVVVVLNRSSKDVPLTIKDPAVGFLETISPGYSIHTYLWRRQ
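Normal human glucocerebrosidase (0.2 nM final) was assayed with resorufin β-D-glucopyranoside (30 uM final) in 50mM citric acid/KH2PO4, 10mM sodium taurocholate, 0.01% tween-20, pH 5.9. Compounds were titrated; fluorescence (Ex 548, Em 600) read after 20 min at RT.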
* = called active by the depositor; i = inactive; ? = inconclusive; nt = no result given. Potency means the concentration at half of the fitted maximal effect.

SMILES	PK Bst	GBA mod
Cc1[nH]n2c(=O)c(C#N)c(-c3ccccc3)nc2c1-c1ccccc1	>57	>76.9
COc1ccccc1N1CCN(Cc2nc(N)nc(Nc3ccc(C)c(Cl)c3)n2)CC1	>57	5.31*
COc1ccccc1N1CCN(S(=O)(=O)c2ccccc2)CC1	?	>76.9
NC(=O)CN1C(=O)C2C3C=CC(C3)C2C1=O (stereo not given)	>57	>76.9
CCN(CC(=O)NC)S(=O)(=O)c1ccc(Br)cc1	>57	>76.9
CCN1CCN(c2ccc(NC(=O)Cc3ccccc3)cc2)CC1	>57	i
Cc1onc(-c2ccccc2Cl)c1C(=O)Nc1cccc(-c2cn3cccnc3n2)c1	>57	11.4*
N#Cc1cccc(-n2nnnc2-c2ccc3c(c2)OCO3)c1	>57	>76.9
Cc1cc(C)c(S(=O)(=O)N(C)CC(=O)NC2CCCC2)c(C)c1	>11.4	>76.9
CCc1ccc(NC(=O)C2CCN(S(C)(=O)=O)CC2)cc1	>57	?
O=C(O)c1ccc(CSc2nc3ccccc3o2)cc1	>57	>76.9
C=CCn1c(SCc2c(C)noc2C)nnc1C1COc2ccccc2O1 (stereo not given)	>57	>76.9
CN(C)c1ccc(/C=c2\sc3n(c2=O)CCCN=3)cc1	2.67*	>76.9
CC(=O)Nc1ccc(-c2cn3ccsc3n2)cc1	?	>76.9
O=C(Oc1cccc2cccnc12)c1ccc2c(c1)OCCO2	10.5*	>76.9
CCc1ccccc1N1CCN(S(=O)(=O)c2ccc(F)c(C)c2)CC1	nt	>76.9
c1ccc(-c2noc(-c3cccc4ccccc34)n2)nc1	9.59*	>76.9
COc1ccc(S(=O)(=O)N2CCN(c3nc4ccccc4nc3-n3nc(C)cc3C)CC2)cc1	>57	>76.9
Cc1ccccc1S(=O)(=O)Cc1ccc(C(=O)NCc2cccnc2)o1	>57	>76.9
CC(C(=O)Nc1ccccc1-c1ccccc1)N1CCN(C(=O)c2ccco2)CC1 (stereo not given)	>57	>76.9
Cc1ccc(C)n1-c1ccc(-c2nnco2)cc1	>57	>76.9
c1ccc(-c2nnc(-c3cccc(-c4nnc(-c5ccccc5)o4)c3)o2)cc1	>57	>76.9
CCOC(=O)C1CCCN(CCC(=O)Nc2ccc(F)c(F)c2)C1 (stereo not given)	>57	>76.9
COc1cc(S(=O)(=O)NCCc2ccc3c(c2)OCO3)ccc1-n1cnnn1	>57	>76.9
Cc1nn(CCc2nc(-c3ccco3)cs2)c2[nH]c(=O)cc(C(F)(F)F)c12	>57	>76.9
SMILES	PK Bst	GBA mod
O=C(O)c1cc(/C=N\O)ccc1OCc1ccccc1	>57	>76.9
Cc1cccc(NC(=O)Cn2nnc(-c3cccs3)n2)c1C	>57	>76.9
O=C(OCC(=O)N1CCN(C(=O)c2ccco2)CC1)c1cc(-c2ccc(F)cc2)nc2ccccc12	2.11*	>76.9
CCN1CCCC1CNC(=O)c1nn(-c2ccc(C)cc2)c(=O)c2c1c1ccccc1n2C (stereo not given)	>57	nt
CCCSc1nnc2n(Cc3ccccc3)c(=O)c3c4c(sc3n12)CCC4	>25.6	nt
COc1ccccc1NS(=O)(=O)c1ccc(Br)s1	nt	>76.9
Cc1cc2nn(-c3ccccc3)nc2cc1NC(=O)c1cccs1	2.29*	>76.9
O=C(CN1CCCC1)Nc1ccc(NC(=O)Nc2ccccc2Cl)cc1	>57	12.7*
CS(=O)(=O)NC1CCN(Cc2ccccc2)CC1	>57	>76.9
c1cn2cc(-c3ccc4c(c3)OCO4)nc2s1	8.94*	>76.9
O=C(NCCN1CCOCC1)c1cccc(Cl)c1	>57	?
c1coc(-c2nn3c(-c4ccco4)nnc3s2)c1	i	>76.9
CN1CCN(C(=O)CSc2nc(-c3cccs3)ccc2C#N)CC1	i	nt
CCOC(=O)c1c(NC(=O)CSc2nnnn2C)sc(C)c1-c1ccc(C)cc1	>57	>76.9
CCCOc1ccc(-c2nnc(-c3ccco3)o2)cc1	3.41*	>76.9
CC(C)CCn1c(Br)nc2c1c(=O)n(CC(N)=O)c(=O)n2C	>57	>76.9
CCc1ccccc1OCC(=O)Nc1ccc(S(N)(=O)=O)cc1	>57	>76.9
CCOC(=O)c1cccc(NC(=O)c2cc3sccc3n2C)c1	nt	>15.4
N#Cc1cc2c(nc1SCc1nc3ccccc3[nH]1)CCC2	5.97*	>76.9
CC(C)(C)n1ncc2c(=O)n(Cc3ccc(Cl)cc3Cl)cnc21	2.88*	>76.9
CC12CCC(C(=O)N3CCN(Cc4ccccc4)CC3)(OC1=O)C2(C)C (stereo not given)	>57	>76.9
Cc1cccc(Nc2nc(N)nc(CN3CCN(c4ccccc4)CC3)n2)c1	>57	4.34*
CN1CCN(Cc2nc(N)nc(Nc3ccc4c(c3)OCCO4)n2)CC1	>57	>76.9
COC(=O)/C=c1/sc2n(c1=O)CCN=2	>57	>76.9
COc1cc(-c2nnc(SCc3cccnc3)n2C)cc(OC)c1O	>57	>76.9
SMILES	PK Bst	GBA mod
Cc1cc(C(=O)CSc2nc3ccccc3o2)c(C)n1C1CC1	>57	13.5*
Cc1cccc(Nc2nc(N)nc(CN3CCN(Cc4ccc5c(c4)OCO5)CC3)n2)c1	>57	9.79*
COc1ccccc1N1CCN(S(=O)(=O)c2c(C)ccc3nsnc23)CC1	2.87*	>76.9
C=CCn1c(C)cc(C(=O)CSc2nc3ccccc3o2)c1C	i	>76.9
CCCc1cc(C(=O)N2CCN(c3ccccc3C)CC2)cs1	>57	>76.9
c1nc(NCCN2CCOCC2)c2c3c(sc2n1)CCCCC3	nt	7.49*
COc1cc(CN2CCN(c3ccccc3F)CC2)cc(OC)c1O	>57	>76.9
Oc1ccc(/C=C/c2cc(O)cc(O)c2)cc1	3.65*	nt
CN(C(=O)c1ccc(NC(=O)c2cnccn2)cc1)C1CCCCC1	>57	>76.9
Cc1cc(N2CCN(C)CC2)nc2ccc(NC(=O)CCC(=O)NCCC3=CCCCC3)cc12	>57	?
CCOC(=O)C1=C(C)NC(C)=C(C(=O)OCC)C1C(=O)OCC(=O)N1CCc2ccccc2C1	>57	>76.9
COc1cccc2cc(C(=O)C3=C(O)C(=O)N(CCCN4CCOCC4)C3c3ccncc3)oc12 (stereo not given)	>57	>76.9
COC(=O)c1cc(OC)c(OC)cc1NC(=O)c1cccnc1	>57	>76.9
N=c1n(CCN2CCOCC2)c2ccccc2n1CC(=O)c1ccc(Cl)c(Cl)c1	3.12*	nt
Cc1cccc(S(=O)(=O)c2c(N)n(/N=C/c3ccco3)c3nc4ccccc4nc23)c1	nt	6.08*
Cc1ccc(OC(=O)CCc2c(C)nc3ncnn3c2C)cc1	>57	>76.9
C=C(C)c1nc(N)nc(N)n1	>57	>76.9
O=C(OCC(=O)N1CCN(C(=O)c2ccco2)CC1)c1cc(-c2ccccc2)nc2ccccc12	?	>76.9
Cc1nnc(SCC(=O)Nc2nccs2)s1	>57	>76.9

From PubChem
